Activity calls are given as the source filed them.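 The calls were made as follows: active = cell survival after UV exposure 2 SD above solvent-only control wells at 10 µM, confirmed on one or two repeats; inactive = the rest.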

This test is described as follows: protection of CHO cells from pyrene-fatty acid UV killing, primary screen, phospholipid biosynthesis inhibitor project, ZR-82 cells, Analyticon library, screen 2 (AID 1347383).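 Also: survival reflects blocked phospholipid synthesis cutting uptake of the phototoxic fatty acid; compound and fatty acid exposure 3 h then viability read next day.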 The settings on record: ZR-82 CHO cells, CellTiter Blue, at 10 µM, peroxisome-deficient CHO-K1 variant, with DGAT-1, DGAT-2 and ACAT inhibitors. On the technique in general: The colour change of resazurin is a common sign of viable cells or microbes.
Consider `CC1=CC(=O)CC(C)(C)[C@@]1(O)/C=C/C(C)=C/C(=O)O`, for which the compound was classed as inactive.
On to `CC(C)=CCCC1=CC(=O)OC1O` (centres undefined), for which the outcome was inactive.
On to `C=C1C(=O)OC2/C=C(\C)C3=CC(=O)C(C)(CC(OC(=O)/C(C)=C/COC(C)=O)C12)O3` (centres undefined), for which the compound was classed as inactive.
The same measure for `COC1C(=O)CCC2(CO2)C1(O)C1(C)OC1CC=C(C)C` (centres undefined): “inactive”; for `COC(=O)/C=C/C1(O)C=CC(=O)C=C1`: “inactive”.
On to `C=CCC1=CC(OC)(C(C)Cc2ccc3c(c2)OCO3)C(OC)=CC1=O` (centres undefined), for which the compound was called inactive.
For the compound `CC(C)C(=O)C1(C(C)CC(=O)O)CCC(C)C(=O)C1` (centres undefined), the outcome was inactive.
The same measure for `CC/C=C/CC1=C(CCCCCCCC(=O)O)CCC1=O`: “inactive”; for `O=C(Cc1ccccc1)O[C@@H]1[C@@H](O)[C@H](O)[C@@H](CO)O[C@H]1O`: “inactive”; for `CC(C(=O)CCCCC(O)C(C)O)C(=O)N1C=CCC1` (centres undefined): “inactive”.
The same measure for `C=C1C2=C(C(=O)N1OC)[C@H](O)[C@](C)(O)[C@H](CCCCC)O2`: “inactive”; for `Cc1c(O)cc(C(C)C)c(O)c1-c1c(C)c(O)cc(C(C)C)c1O`: “inactive”; for `COc1cc(O)c2c(=O)c3cc(O)c(O)cc3oc2c1`: “inactive”.
On to `O=C1c2ccc(O)cc2O[C@@H](c2ccc(O)c(O)c2)[C@@H]1O`, for which the outcome was inactive.
Turning to `Cn1c2c(c(=O)c3cc(O)ccc31)CC(C(C)(C)O)O2` (centres undefined), the compound was classed as inactive.
The same measure for `CC(=O)Nc1ccccc1C(=O)O`: “inactive”; for `O=C(O)CCc1c(O)ccoc1=O`: “inactive”.
`C=CC(C)(O)CC[C@@]1(C)[C@H](C)CC[C@]2(C)[C@@H]1C[C@@H](O)[C@@H](O)[C@]2(C)O` (some centres undefined): the call was inactive.
Take `OCc1ccccc1O[C@@H]1O[C@H](CO)[C@@H](O)[C@H](O)[C@H]1O`: the outcome was inactive.
With `COC1=C(C)C(=O)c2c(cc(O)c3c2OC(C)C3(C)CCC=C(C)C)C1=O` (centres undefined), the compound was classed as inactive.
Turning to `Cc1cc(O)cc2c(=O)oc(CC(C)O)cc12` (centres undefined), the result was inactive.
The same measure for `CC(C)=CCc1cc(C(=O)/C=C/c2ccc(O)cc2)c(O)cc1O`: “inactive”.
The same measure for `O=C1c2c(O)cc(O)cc2O[C@H](c2ccccc2)[C@H]1O`: “inactive”.
The same measure for `O=C(CCc1ccccc1)C[C@@H](O)CCc1ccccc1`: “inactive”; for `CC(=O)/C=C(O)/C=C/c1ccc(O)cc1`: “inactive”.
With `COc1cc(O)c2c(c1)C(=O)c1cc(C)cc(O)c1C2=O`, the outcome was inactive.
On to `COc1ccc(/C=C/C(=O)O)cc1O`, for which the compound was called inactive.
The same measure for `CCCCCC(O)CC(O)CC(=O)O` (centres undefined): “inactive”; for `Oc1cc(O)cc(/C=C/c2ccc(O)c(O)c2)c1`: “inactive”; for `CC(C)c1ccc2c(c1)[C@H](O)CC1[C@@](C)(C(=O)O)CCC[C@]21C` (some centres undefined): “inactive”.
The same measure for `CC[C@H](C)C(=O)O[C@H]1CCC=C2C=C[C@H](C)[C@H](CC[C@H]3C[C@@H](O)CC(=O)O3)[C@H]21`: “inactive”.
Regarding `COC(=O)/C=C/c1ncn(C)c1CC=C(C)C`, the result was inactive.
The same measure for `COC1=CC(=O)CC(C)C12Oc1cc(OC)cc(O)c1C2=O` (centres undefined): “inactive”.
Consider `CC[C@H](C)C(=O)O[C@H]1C[C@@H](C)C=C2C=C[C@H](C)[C@H](CC[C@@H]3C[C@@H](O)CC(=O)O3)[C@H]21`, for which the compound was classed as inactive.
With `C=C1C(=O)O[C@@H]2/C=C(\C)CC/C=C(\C(=O)O)C[C@@H](OC(=O)/C(C)=C/C)C12` (some centres undefined), the call was inactive.
The same measure for `CCCO[C@@H]1O[C@H](CO)[C@@H](O)[C@H](O)[C@H]1O[C@@H]1OC[C@@H](O)[C@H](O)[C@H]1O`: “inactive”.
For `O=C(O)C(O)Cc1c[nH]c2ccccc12` (centres undefined), the outcome was inactive.
The same measure for `COc1cc(=O)oc(C(C)C(C)O)c1CO` (centres undefined): “inactive”.
The same measure for `O=C(/C=C/c1ccc(O)c(O)c1)N[C@@H](Cc1ccc(O)c(O)c1)C(=O)O`: “inactive”.

The values are drawn from PubChem BioAssay AID1347383 (Zoeller Lab, School of Medicine, Boston University, 2020).
